Calls of active or inactive are those of the source. The calls were made as follows: active = hit-call score of the fitted dose curve at least 0.9, where 1 is the maximum; inactive = score below 0.9.
Experiment: CCTE_Padilla_ZF_Score.Living: CCTE's 144 Hour Post-fertilization zebrafish Assay Score for Viability, Padilla Lab (AID 2284410);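 also: larval death at 6 dpf judged by absent heartbeat or coagulation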
In short: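 Wild-type zebrafish embryos were exposed singly from 6–8 hpf in sealed wells of Hanks' solution at 26C, then rinsed at 5 dpf. At 6 dpf, blinded assessors scored mortality (no heartbeat or coagulation) by stereomicroscopy, fitted against DMSO.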

Row | Compound | outcome | AC50
1 | O=CC(F)(F)C(F)(F)C(F)(F)F | inactive | 
2 | FC(OC(F)(F)C(F)(F)C(F)(F)F)C(F)(F)F (centres undefined) | inactive | 
3 | COC(=O)C(F)(F)C(F)(F)C(F)(F)C(F)(F)C(F)(F)F | inactive | 
4 | O=C(O)CCC(F)(F)C(F)(F)C(F)(F)C(F)(F)C(F)(F)C(F)(F)F |  | 22.2 µM (active)
5 | C=CC(F)(F)C(F)(F)C(F)(F)C(F)(F)F | inactive | 
6 | CN(CCO)S(=O)(=O)C(F)(F)C(F)(F)C(F)(F)C(F)(F)C(F)(F)C(F)(F)C(F)(F)C(F)(F)F |  | 10.7 µM (active)
7 | O=P(O)(O)CCC(F)(F)C(F)(F)C(F)(F)C(F)(F)C(F)(F)C(F)(F)C(F)(F)C(F)(F)F |  | 11.8 µM (active)
8 | O=C(OC(=O)C(F)(F)C(F)(F)F)C(F)(F)C(F)(F)F | inactive | 
9 | FC1(F)C=CC(F)(F)C1(F)F | inactive | 
10 | O=C(O)C(F)(F)OC(F)(F)C(F)(F)OC(F)(F)C(F)(F)OC(F)(F)C(F)(F)C(F)(F)C(F)(F)F |  | 8.88 µM (active)
11 | FC(F)(F)C1(F)C(F)(F)C(F)(F)C(F)(F)C(F)(C(F)(F)F)C1(F)F (centres undefined) | inactive | 
12 | OCC(F)(F)C(F)(F)C(F)(F)C(F)(F)C(F)(F)C(F)(F)C(F)(F)C(F)(F)C(F)(F)C(F)(F)C(F)(F)F | inactive | 
13 | O=CC(F)(F)C(F)(F)C(F)(F)C(F)F | inactive | 
14 | O=C(F)C(F)(F)C(F)(F)C(F)(F)C(=O)F | inactive | 
15 | O=C1OC(=O)C(F)(F)C1(F)F | inactive | 
16 | C=CC(=O)OCCC(F)(F)C(F)(F)C(F)(F)C(F)(F)C(F)(F)C(F)(F)C(F)(F)C(F)(F)F | inactive | 
17 | NC(C(F)(F)F)C(F)(F)F | inactive | 
18 | O=C(O)CCC(F)(F)C(F)(F)C(F)(F)C(F)(F)C(F)(F)F |  | 28.3 µM (active)
19 | FC(F)=C(F)C(F)(F)C(F)(F)C(F)(F)C(F)F | inactive | 
20 | FCOC(C(F)(F)F)C(F)(F)F | inactive | 
21 | FC(F)(F)N1C(F)(F)C(F)(F)OC(F)(F)C1(F)F | inactive | 
22 | FC(F)(F)C1(F)C(F)(F)C(F)(F)C(F)(F)C1(F)F | inactive | 
23 | O=C(CC(=O)C(F)(F)C(F)(F)C(F)(F)F)c1cccs1 |  | 7.34 µM (active)
24 | O=P(O)(O)CCC(F)(F)C(F)(F)C(F)(F)C(F)(F)C(F)(F)C(F)(F)F |  | 32.1 µM (active)
